Our source for the activity change, negative = inhibition and activity, negative = inhibition values is PubChem BioAssay (NCATS).

Results filed as inconclusive are left out. Values without a mark were called inactive. Calls come from the whole dose curve; as a rule, active = well fitted curve in either direction with a large enough effect (not every such curve was filed as active); inconclusive = small, poorly fitted or top-dose-only effect, or another doubt; inactive = flat fitted curve, though single readings scatter.
% is set by controls: 0 for no effect and ±100 for the full control effect.

The first assay can be described thus: NFAT Signaling Pathway (AID 444).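 Note: carbachol stimulus at about its EC50 of 1 µM final.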 As to conditions: Jurkat NFAT-bla M1, carbachol, beta-lactamase ratio, 5 h; at 17.2 µM (top of the series) unless noted. In a few lines:
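Jurkat cells with NFAT-driven β-lactamase reporter and co-expressed M1 receptor, stimulated with carbachol (final 1 uM, ~EC50), compound titration, 5 h at 37 °C. CCF4 loaded 1 h at RT; 460/530 nm ratio gave %activity and AC50.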
For the compound `CC1(C)Cc2c(oc3ncn4ncnc4c23)CO1`, the activity change, negative = inhibition was -1.16%.
In the case of `NC(=O)C(c1ccccc1)C1CCCC1` (stereo not given), the activity change, negative = inhibition was 1.68%.
On to `COc1ccc(C2=Nn3c(nnc3-c3cccnc3)SC2)cc1OC`, for which the activity change, negative = inhibition was -23%.
In the case of `O=C1CC(c2ccccc2)NC(=O)N1` (stereo not given), the activity change, negative = inhibition was -2.15%.
Turning to `CSCCC(CO)NC(=O)OCc1ccccc1` (stereo not given), the activity change, negative = inhibition was -0.945%.
Still for that read-out and setting: as for `c1ccc(Cc2nn[nH]n2)cc1`, the figure is -3.11%; as for `COC(=O)c1ccc(C2/C(=C(/O)c3ccc(OC)cc3)C(=O)C(=O)N2c2cc(C)on2)cc1` (stereo not given), -13.5%.
Still for that read-out and setting: under `CC1(C)Cc2c(C#N)c(N3CCN(C(=O)c4ccccc4)CC3)nc(-c3ccco3)c2CS1` stands -24.6%; under `CCc1nc(N2CCOCC2)c(C#N)c2c1CCCC2`, -21.8%.
The same measure, in the same setting: under `NS(=O)(=O)c1ccc(-c2ccc(C=NC3CCS(=O)(=O)C3)o2)cc1` (stereo not given) stands -3.68%; under `COC(=O)C1=C(C)OC(N)=C(C#N)C1c1ccc(OC)c(OC)c1OC` (stereo not given), -15.6%.
For `COCCNc1nc2c(c(=O)n(C)c(=O)n2C)n1Cc1cccc(C(F)(F)F)c1`, the activity change, negative = inhibition is 5.18%.
The same measure, in the same setting: as for `C1CNCCNCCCNCCNC1`, the figure is 2.39%; as for `O=C(O)C1CSC(CCc2ccccc2)N1` (stereo not given), -1.74%; as for `CC(C)OC(=O)CC1=NC(=O)CS1`, 8.36%.
For the compound `COCCCn1c2nc3ccccc3nc2c2c(=O)n(-c3ccccc3OC)c(C)nc21`, the activity change, negative = inhibition was -8.29%.
Still for that read-out and setting: under `COc1ccc(-c2ncncc2-c2csc(C)n2)c(O)c1` stands -5.52%; under `CCCC1Cc2c(sc3ncnc(N)c23)CO1` (stereo not given), -5.16%.
Still for that read-out and setting: under `CCCCc1nc2n[nH]c(N)c2c2c1CCCC2` stands 1.99%; under `COC(=O)c1[nH]c2ccc(Cl)cc2c1NC(=O)C1CC1`, -26.4%.
On to `CCCOc1ccc(/C(O)=C2/C(=O)C(=O)N(CCN(C)C)C2c2ccc(OC)c(OC)c2)cc1` (stereo not given), for which the activity change, negative = inhibition is 5.84%.
Still for that read-out and setting: as for `O=C(NCc1ccccc1)/C(=N\O)c1ccccc1`, the figure is 12.4%; as for `COC(=O)CC1=NC(=O)CS1`, -3.72%.
On the same count and under the same terms, under `O=C(NCCCn1ccnc1)C(Cc1ccccc1)N1C(=O)c2ccccc2C1=O` (stereo not given) stands 7.45%.
Turning to `CN1CCN(C(=O)CSc2nc(-c3ccncc3)ccc2C#N)CC1`, the activity change, negative = inhibition was -14.8%.
Still for that read-out and setting: under `Cc1cccc(C)c1OCC(O)CNS(=O)(=O)c1ccccc1C(=O)N1CCOCC1` (stereo not given) stands 9%.
As for `Cc1cc(C)c(NC(=O)OCCN2CCOCC2)c(C)c1`, the activity change, negative = inhibition is -5.81%.
Still for that read-out and setting: as for `CC12CCC(C(=O)N(CCC#N)CCC#N)(CC1=O)C2(C)C` (stereo not given), the figure is 18.9%.
The same measure, in the same setting: under `C=C(C)Cn1c(-c2ccc(OC)cc2)nc2ccccc21` stands 3.93%; under `C=CCNc1nc(NCc2ccccc2)c(C#N)c2c1CN(C)CC2`, 5.41%.
The same measure, in the same setting: as for `CCOC(=O)c1c(C(F)(F)C(F)(F)C(F)(F)C(F)(F)F)n[nH]c1C`, the figure is -9.51%.
Consider `COCCN(Cc1ccccc1)P(=O)(O)c1ccccc1OCC(=O)O`, for which the activity change, negative = inhibition was -4.16%.
The same measure, in the same setting: as for `CC(NC(=O)NC(N)=O)(C(F)(F)F)C(F)(F)F`, the figure is -0.043%; as for `CC(C)(C)NC(=O)CSc1nsc(SCC(=O)NC(C)(C)C)c1C#N`, -10.2%.
Consider `O=C(CCN1CCCCC1)Nc1cccc(Cl)c1`, for which the activity change, negative = inhibition is -23.2%.
Same read-out and setting: as for `C=CCOc1nc2c(c(=O)n(C)c(=O)n2C)n1Cc1ccccc1Cl`, the figure is -10.1%; as for `Cc1ccc(C(=O)C2=C(O)C(=O)N(c3ncccn3)C2c2ccc(Cl)cc2)o1` (stereo not given), 23%.
On to `Cn1c(SCC(=O)N2CCOCC2)nnc1-c1ccc(Cl)cc1Cl`, for which the activity change, negative = inhibition is -5.6%.
`O=C1C2ON(c3ccccc3)C(c3cccnc3)C2C(=O)N1c1ccccc1` (stereo not given): the activity change, negative = inhibition was -5.72%.
For `Cc1nnc(C)n1/N=C/c1cccn1C`, the activity change, negative = inhibition is 13.1%.

The nature of another assay: Stat Signaling Pathway (AID 446).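 Note: ME-180 cervical cancer cells given 40 pM IL-6 alongside compound; SIE-controlled beta-lactamase reporter measured as 460/530 nm FRET emission ratio.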 As to conditions: ME-180 (cervical carcinoma) SIE beta-lactamase reporter, IL-6 stimulated, 5 h; at 17.2 µM (top of the series) unless noted. The gist of the method:
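Overnight-plated ME-180 cells bearing a STAT Inducible Element beta-lactamase reporter; 5 h co-exposure to compound and 40 pM IL-6; values normalized to 300 pM IL-6 and 125 nM JAK inhibitor controls.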
With `CC1(C)Cc2c(oc3ncn4ncnc4c23)CO1`, the activity, negative = inhibition was 7.25%.
Regarding `NC(=O)C(c1ccccc1)C1CCCC1` (stereo not given), the activity, negative = inhibition was 15.2%.
On the same count and under the same terms, under `COc1ccc(C2=Nn3c(nnc3-c3cccnc3)SC2)cc1OC` stands -17.6%; under `O=C1CC(c2ccccc2)NC(=O)N1` (stereo not given), -0.378%; under `CSCCC(CO)NC(=O)OCc1ccccc1` (stereo not given), 2.15%.
Still for that read-out and setting: as for `c1ccc(Cc2nn[nH]n2)cc1`, the figure is 8.05%; as for `COC(=O)c1ccc(C2/C(=C(/O)c3ccc(OC)cc3)C(=O)C(=O)N2c2cc(C)on2)cc1` (stereo not given), -20.1%; as for `CC1(C)Cc2c(C#N)c(N3CCN(C(=O)c4ccccc4)CC3)nc(-c3ccco3)c2CS1`, 9.81%.
The same measure, in the same setting: as for `CCc1nc(N2CCOCC2)c(C#N)c2c1CCCC2`, the figure is -7.54%; as for `NS(=O)(=O)c1ccc(-c2ccc(C=NC3CCS(=O)(=O)C3)o2)cc1` (stereo not given), -5.15%; as for `COC(=O)C1=C(C)OC(N)=C(C#N)C1c1ccc(OC)c(OC)c1OC` (stereo not given), 8.15%.
Turning to `COCCNc1nc2c(c(=O)n(C)c(=O)n2C)n1Cc1cccc(C(F)(F)F)c1`, the activity, negative = inhibition was 226%.
Consider `C1CNCCNCCCNCCNC1`, for which the activity, negative = inhibition was -11.5%.
The same measure, in the same setting: under `O=C(O)C1CSC(CCc2ccccc2)N1` (stereo not given) stands 27%; under `CC(C)OC(=O)CC1=NC(=O)CS1`, 9.47%.
For `COCCCn1c2nc3ccccc3nc2c2c(=O)n(-c3ccccc3OC)c(C)nc21`, the activity, negative = inhibition is 5.28%.
Regarding `COc1ccc(-c2ncncc2-c2csc(C)n2)c(O)c1`, the activity, negative = inhibition was 0.893%.
Still for that read-out and setting: under `CCCC1Cc2c(sc3ncnc(N)c23)CO1` (stereo not given) stands -9.41%; under `CCCCc1nc2n[nH]c(N)c2c2c1CCCC2`, 7.03%.
On the same count and under the same terms, as for `COC(=O)c1[nH]c2ccc(Cl)cc2c1NC(=O)C1CC1`, the figure is 1.62%; as for `CCCOc1ccc(/C(O)=C2/C(=O)C(=O)N(CCN(C)C)C2c2ccc(OC)c(OC)c2)cc1` (stereo not given), -1.07%; as for `O=C(NCc1ccccc1)/C(=N\O)c1ccccc1`, 3.38%.
The same measure, in the same setting: as for `COC(=O)CC1=NC(=O)CS1`, the figure is 12.3%; as for `O=C(NCCCn1ccnc1)C(Cc1ccccc1)N1C(=O)c2ccccc2C1=O` (stereo not given), 5.97%.
For `CN1CCN(C(=O)CSc2nc(-c3ccncc3)ccc2C#N)CC1`, the activity, negative = inhibition was 1.66%.
Turning to `Cc1cccc(C)c1OCC(O)CNS(=O)(=O)c1ccccc1C(=O)N1CCOCC1` (stereo not given), the activity, negative = inhibition was 3.91%.
Still for that read-out and setting: as for `Cc1cc(C)c(NC(=O)OCCN2CCOCC2)c(C)c1`, the figure is 5.25%.
Consider `CC12CCC(C(=O)N(CCC#N)CCC#N)(CC1=O)C2(C)C` (stereo not given), for which the activity, negative = inhibition was 6.43%.
On the same count and under the same terms, under `C=C(C)Cn1c(-c2ccc(OC)cc2)nc2ccccc21` stands 5.37%.
Same read-out and setting: as for `C=CCNc1nc(NCc2ccccc2)c(C#N)c2c1CN(C)CC2`, the figure is 25.2%; as for `CCOC(=O)c1c(C(F)(F)C(F)(F)C(F)(F)C(F)(F)F)n[nH]c1C`, -8.59%.
The same measure, in the same setting: as for `COCCN(Cc1ccccc1)P(=O)(O)c1ccccc1OCC(=O)O`, the figure is 2.47%; as for `CC(NC(=O)NC(N)=O)(C(F)(F)F)C(F)(F)F`, -1.84%.
For `CC(C)(C)NC(=O)CSc1nsc(SCC(=O)NC(C)(C)C)c1C#N`, the activity, negative = inhibition is 3.19%.
`O=C(CCN1CCCCC1)Nc1cccc(Cl)c1`: the activity, negative = inhibition was -0.895%.
As to `C=CCOc1nc2c(c(=O)n(C)c(=O)n2C)n1Cc1ccccc1Cl`, the activity, negative = inhibition is -0.000949%.
Take `Cc1ccc(C(=O)C2=C(O)C(=O)N(c3ncccn3)C2c2ccc(Cl)cc2)o1` (stereo not given): the activity, negative = inhibition was -10.8%.
For `Cn1c(SCC(=O)N2CCOCC2)nnc1-c1ccc(Cl)cc1Cl`, the activity, negative = inhibition is 5.04%.
Still for that read-out and setting: as for `O=C1C2ON(c3ccccc3)C(c3cccnc3)C2C(=O)N1c1ccccc1` (stereo not given), the figure is 1.24%; as for `Cc1nnc(C)n1/N=C/c1cccn1C`, -1.54%.
